We go through 61 compounds from PubChem BioAssay AID1851 (National Center for Advancing Translational Sciences (NCATS), 2009).

The campaign covered roughly 16,000 compounds. About 5,100 (32%) were called active. Inconclusive results (about 25%) are left out. This is one part of the list. Values without a mark were called inactive. The call rests on the fitted dose curve; in most records, active means well fitted curve in the direction sought with a large enough effect; inconclusive means small, poorly fitted or top-dose-only effect, or effect the other way; inactive means no such curve, though single readings can be large or run the other way.
On the % scale 0 is the no-effect control and ±100 the full control effect.

In this experiment the target is Cytochrome P450 3A4 (Homo sapiens) (UniProt P08684). As to the kind of experiment: Cytochrome panel assay with activity outcomes. To be noted: recombinant CYP, pro-luciferin dealkylation, luminescence, p450-cyp3a4; series mostly up to 57.1 µM; activity, negative = inhibition: at the top concentration.
Chain of Cytochrome P450 3A4 (Homo sapiens) (P08684 whole entry, looked up): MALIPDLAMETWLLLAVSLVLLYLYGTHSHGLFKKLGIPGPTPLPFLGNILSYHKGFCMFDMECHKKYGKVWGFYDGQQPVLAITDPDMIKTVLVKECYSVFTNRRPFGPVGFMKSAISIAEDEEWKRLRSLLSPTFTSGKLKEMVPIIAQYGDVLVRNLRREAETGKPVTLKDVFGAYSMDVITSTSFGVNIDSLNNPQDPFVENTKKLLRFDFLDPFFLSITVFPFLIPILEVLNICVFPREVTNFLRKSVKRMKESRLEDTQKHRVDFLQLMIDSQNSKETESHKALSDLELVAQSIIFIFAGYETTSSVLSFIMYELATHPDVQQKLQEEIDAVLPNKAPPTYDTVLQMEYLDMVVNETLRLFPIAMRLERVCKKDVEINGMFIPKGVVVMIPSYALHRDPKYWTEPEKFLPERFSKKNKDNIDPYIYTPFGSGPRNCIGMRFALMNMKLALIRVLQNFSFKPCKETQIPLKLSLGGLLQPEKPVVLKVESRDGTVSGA
Regarding `CC(=O)Nc1ccc(C#Cc2ccc(NC(C)=O)cc2)cc1`, the “activity, negative = inhibition” value was -11.2%.

On to `CCC(=O)Nc1ccccc1C(=O)OCC(=O)c1ccccc1`, for which the “activity, negative = inhibition” value was -9.57%.

For `Cc1ccc2nc(-c3ccccc3)cc(C(=O)NCCCn3ccnc3)c2c1`, the AC50 is 0.562 µM (active).

On to `Cc1nc(S(=O)(=O)N2CCOCC2)c(C#N)c(C)c1Cl`, for which the “activity, negative = inhibition” value is -9.65%.

For `Cc1cc2c(nc1C)CCCCN2C[C@H](O)CN1CCCc2nc(-c3ccc(Br)cc3)ccc21`, the activity, negative = inhibition is -29.7% [at 11.4 µM].

In the case of `COc1ccc2[nH]cc(CCNc3cc(-c4ccoc4)ncn3)c2c1`, the AC50 is 10 µM (active).

On to `Cc1ccccc1C(=O)NNC(=O)c1ccc(F)cc1`, for which the AC50 result is “inactive”.

Turning to `Cn1c(=O)c2c(nc(C(=N)SCC(=O)O)n2C)n(C)c1=O`, the activity, negative = inhibition was -27.7% [at 11.4 µM].

As for `O=c1oc(-c2cccs2)nc2ccc(Br)cc12`, the “activity, negative = inhibition” value is -22.2%.

Consider `Cc1cc(=O)oc(C)c1C(=O)N1CCCCC1`, for which the “activity, negative = inhibition” value is 5.9%.

Turning to `O=S(=O)(O)c1cc(N=Nc2cccc3ccccc23)c(O)c2ncccc12`, the activity, negative = inhibition is -5.6% [at 11.4 µM].

Turning to `CN(C)c1ccc(-c2nccc(NCc3ccccc3)n2)cc1`, the AC50 is 7.94 µM (active).

With `CC(=O)NCCc1ccc(O)c(O)c1`, the “activity, negative = inhibition” value was -7.98%.

In the case of `COC(=O)CCC(=O)NNC(=O)c1ccc(Br)cc1`, the “activity, negative = inhibition” value is -9.71%.

Turning to `Cc1ccc(C(=O)Nc2ccc(N3CCOCC3)nc2)cc1`, the “activity, negative = inhibition” value was -10.3%.

Regarding `COc1cccc(-c2cc(NCc3ccccc3OC)ncn2)c1`, the AC50 is 15.8 µM (active).

Take `CCCCCCCCCCCCCCCCCCOC[C@@H](COP(=O)([O-])OCC[N+](C)(C)C)OC`: the “activity, negative = inhibition” value is 3.29%.

Consider `CCCCNC(=O)C1CCN(Cc2ccccn2)CC1`, for which the “activity, negative = inhibition” value was -14.9%.

For the compound `CSC(=NC#N)N1CCN(c2ccc(Cl)cc2)CC1`, the “activity, negative = inhibition” value was 22.3%.

On to `CCCNC(=O)OC[C@@H]1O[C@H](CCO/N=C(\C)CCN2CCc3nc(CC)c(CC)cc3C2)C=C[C@@H]1Oc1ccc(OC)cc1`, for which the AC50 is 3.98 µM (active).

With `Clc1ccc(-c2noc(CN3CCCCC3)n2)cc1`, the “activity, negative = inhibition” value was -11.9% [at 11.4 µM].

With `CN1CCN(c2ncc3nc(-c4cc(F)cc(F)c4)c(=O)n(CCc4ccccc4)c3n2)CC1`, the concentration at half-maximal activity (AC50) is 25.1 µM (active).

Take `COc1ccc(CNc2cc(-c3cccnc3)ncn2)c(OC)c1`: the AC50 is 1.58 µM (active).

Consider `Cn1c(N)c(C(=O)CSc2ccc3c(c2)OCCO3)c(=O)n(C)c1=O`, for which the AC50 was 5.62 µM (active).

Consider `CC(C)(C)N1C(=O)[C@H]2[C@@H]3[C@H](O)C=CC(=O)[C@H]3CC[C@H]2C1=O`, for which the activity, negative = inhibition was -16.6% [at 11.4 µM].

Regarding `CC(=O)Nc1cccc(N2C(=O)CCC2=O)c1`, the “activity, negative = inhibition” value was -4.58%.

With `COc1ccc(NC(=O)CSc2ccc3c4c(cccc24)C(=O)c2ccccc2-3)cc1`, the AC50 is 1 µM (active).

`CN(C)/C=C/C(=O)c1ccc(F)cc1`: the “activity, negative = inhibition” value was -10.5%.

Turning to `C[C@@H]1CCCC(CC(=O)O)(CC(=O)O)C1`, the activity, negative = inhibition is -9.8% [at 11.4 µM].

On to `CCCSc1nnc(CSc2nc3nc(C)cc(C)n3n2)o1`, for which the “activity, negative = inhibition” value is 5.19% [at 11.4 µM].

As to `CCN1C(=O)C=CC1=O`, the “activity, negative = inhibition” value is 3.37%.

Take `O=c1[nH]c2ccccc2c2ccccc12`: the “activity, negative = inhibition” value is -20.3%.

On to `COc1cccc(CNC(=O)C2CCN(S(=O)(=O)N3CCCCC3)CC2)c1`, for which the AC50 was 22.4 µM (active).

In the case of `O=C(NCc1cccs1)C1CCN(S(=O)(=O)c2cccc3nsnc23)CC1`, the AC50 was 12.6 µM (active).

As for `CN(CCc1ccc(Cl)c(Cl)c1)CCN1CCCCCC1`, the AC50 was 10 µM (active).

`Cc1ccc(S(=O)(=O)CC(O)CN2CCCC2=O)cc1` (stereo unspecified): the “activity, negative = inhibition” value is -2.08%.

Regarding `CO[C@H]1COC(=O)C/C=C\[C@H](C)[C@@H](NS(=O)(=O)c2ccc(C)cc2)COC(=O)CCC[C@@H]1C`, the AC50 was 3.98 µM (active).

As for `CCCCN(CC)S(=O)(=O)N1CCC(C(=O)NCCCN2CCOCC2)CC1`, the AC50 is 11.2 µM (active).

As to `COc1ccc(-c2noc(N(C)CC(=O)Nc3cccc(C(F)(F)F)c3)n2)cc1`, the AC50 was 12.6 µM (active).

Take `COC(=O)CCCC(=O)O`: the activity, negative = inhibition was -18.6% [at 11.4 µM].

Turning to `O=C(c1cccc(F)c1)N1CCC[C@@]2(CCN(Cc3nccs3)C2)C1`, the AC50 was 7.94 µM (active).

`COc1ccc(NC(=O)CC#N)cc1OC`: the “activity, negative = inhibition” value was -17.8%.

For `CN1CC(c2ccccc2)C2(COc3ccccc3C2=O)C12C(=O)Nc1ccccc12` (stereo unspecified), the AC50 is 3.98 µM (active).

For `O=C(CS(=O)c1cccc(C(F)(F)F)c1)Nc1ccccc1Cl` (stereo unspecified), the AC50 was 7.94 µM (active).

`N[C@](CC1c2ccccc2Oc2ccccc21)(C(=O)O)[C@@H]1C[C@@H]1C(=O)O`: the “activity, negative = inhibition” value was -17.2%.

As to `COC(=O)c1c(NC(=O)CC2Nc3ccccc3NC2=O)sc(C)c1C` (stereo unspecified), the AC50 was 3.55 µM (active).

Turning to `CN(C)c1ccc(-c2cc(NCc3cccnc3)ncn2)cc1`, the AC50 is 3.16 µM (active).

For `COc1ccc(Nc2ncc(C(=O)N3CCN(Cc4ccccc4)CC3)c3ccccc23)cc1`, the activity, negative = inhibition was -29.5% [at 2.29 µM].

With `CCCc1nnc(SCC(=O)N2CCCC(C)C2)n1CC1CCCO1` (stereo unspecified), the AC50 was 8.91 µM (active).

As to `O=c1c(-c2ccc(F)cc2)nc2cnc(N3CCNCC3)nc2n1Cc1cccs1`, the AC50 was 10 µM (active).

Turning to `O=C(O)C/C(=C\c1ccccc1)C(=O)O`, the activity, negative = inhibition was -16.3% [at 11.4 µM].

As to `COCCNc1ccnc(-c2ccccc2CN(C)C)n1`, the “activity, negative = inhibition” value is -19.7%.

Consider `Clc1ccc(Cl)c(SCCCN2CCNCC2)c1`, for which the activity, negative = inhibition is -17% [at 11.4 µM].

For `Cc1ccc(NC(=O)Cn2nc([N+](=O)[O-])c(Br)c2C)cc1C`, the activity, negative = inhibition is -24.1% [at 2.29 µM].

Take `CCOC(=O)Cc1cc(=O)n2[nH]c(C)c(-c3ccccc3)c2n1`: the “activity, negative = inhibition” value is -6.13%.

Regarding `Cc1ccc(NC(=O)/C(=C/c2cccc([N+](=O)[O-])c2)NC(=O)C2CCCCC2)c(C)c1`, the AC50 was 1 µM (active).

As for `O=c1c(Oc2ccccc2Br)c(C(F)(F)F)oc2c(CN3CCCC3)c(O)ccc12`, the “activity, negative = inhibition” value was -24.1%.

As to `CNc1ncncc1-c1ccc(C(=O)N(C)C)cc1`, the AC50 is 5.01 µM (active).

Consider `O=C(Nc1cnc2ccccc2c1)c1cccc(-n2cnnn2)c1`, for which the AC50 entry was “inactive”.

Take `COc1ccccc1CNc1ncncc1-c1cccnc1`: the AC50 was 0.794 µM (active).

As for `Cc1ccc(C(=O)Nc2cc(Cl)ccc2OC(=O)c2ccc(C)cc2)cc1`, the activity, negative = inhibition was -3.15% [at 2.29 µM].

The AC50 is the concentration at which the activity in the assay is half-maximal.
